Screening data (PubChem BioAssay)
ssDAF-12 act – activators of S. stercoralis DAF-12 nuclear receptor. HEK293 ssDAF-12/GRIP1 lit1-tk-luc reporter, luminescence; % of 3 µM dafachronic acid response. activation, % at 6.8 µM. 370,000 compounds, 1% hits;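 active = activation above the mean over all tested compounds plus 3 SD, cut at about 0.9% in these data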;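 also: 0% = DMSO-only wells and 100% = 3 µM delta7-dafachronic acid wells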
DAX1 inh-1 – inhibitors of human orphan nuclear receptor DAX1 (NR0B1); 340,000 compounds, 0.99% hits; inhibition, % at 6.75 µM; HEK293 Gal4-DAX1 luciferase reporter, luminescence;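 active = inhibition above the mean over all tested compounds plus 3 SD, cut at about 4.2% in these data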;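 also: 0% = DAX1-transfected cells with DMSO and 100% = empty-vector control cells with DMSO; inhibition shows as a rise in luminescence from relieved DAX1 repression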
hgDAF-12 ag – activates the H. glycines DAF-12 receptor ligand-binding domain | HEK293 GAL4-hgDAF12 UAS-luciferase reporter, agonist luminescence; normalized to butyrate control | activation, % at 6.8 µM | 370,000 compounds, 1.8% hits | AID 687014;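 active = activation above a cutoff set at the mean of all screened compounds plus 3 SD, cut at about 10% in these data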;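 also: 0% = DMSO wells and 100% = sodium butyrate wells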
DAX1 inh-2 – DAX1 (NR0B1) inhibition, primary screen; HEK293T StAR-luciferase reporter, SF-1/DAX-1 repression relief; inhibition, % at 6.8 µM; 370,000 compounds, 1.1% hits; AID 652010;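 active = inhibition above the mean over all tested compounds plus 3 SD, cut at about 3.6% in these data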;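 also: 0% = DAX-1 cells with DMSO and 100% = cells lacking DAX-1 with DMSO; higher inhibition means more luminescence from relief of DAX-1 repression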
hcDAF12 agonist – H. contortus DAF-12 activation, primary screen; 370,000 compounds, 1.4% hits; HEK293 hcDAF-12 lit1-tk-luc reporter, luminescence; 0% DMSO, 100% Δ7-dafachronic acid; activation, % at 6.8 µM;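 active = activation above the mean of all tested compounds plus 3 SD, cut at about 5.5% in these data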;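 also: 100% = response to 3 µM Δ7-dafachronic acid high control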
AHR act – activators of human aryl hydrocarbon receptor. activation, % at 5 µM. AID 2796. P35869. AHR-responsive luciferase reporter cells, luminescence. 320,000 compounds, 2.5% hits; in the data active = activation above about 47%;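 also: 0% = vehicle wells and 100% = reference agonist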
Target sequence (P35869 whole entry, looked up): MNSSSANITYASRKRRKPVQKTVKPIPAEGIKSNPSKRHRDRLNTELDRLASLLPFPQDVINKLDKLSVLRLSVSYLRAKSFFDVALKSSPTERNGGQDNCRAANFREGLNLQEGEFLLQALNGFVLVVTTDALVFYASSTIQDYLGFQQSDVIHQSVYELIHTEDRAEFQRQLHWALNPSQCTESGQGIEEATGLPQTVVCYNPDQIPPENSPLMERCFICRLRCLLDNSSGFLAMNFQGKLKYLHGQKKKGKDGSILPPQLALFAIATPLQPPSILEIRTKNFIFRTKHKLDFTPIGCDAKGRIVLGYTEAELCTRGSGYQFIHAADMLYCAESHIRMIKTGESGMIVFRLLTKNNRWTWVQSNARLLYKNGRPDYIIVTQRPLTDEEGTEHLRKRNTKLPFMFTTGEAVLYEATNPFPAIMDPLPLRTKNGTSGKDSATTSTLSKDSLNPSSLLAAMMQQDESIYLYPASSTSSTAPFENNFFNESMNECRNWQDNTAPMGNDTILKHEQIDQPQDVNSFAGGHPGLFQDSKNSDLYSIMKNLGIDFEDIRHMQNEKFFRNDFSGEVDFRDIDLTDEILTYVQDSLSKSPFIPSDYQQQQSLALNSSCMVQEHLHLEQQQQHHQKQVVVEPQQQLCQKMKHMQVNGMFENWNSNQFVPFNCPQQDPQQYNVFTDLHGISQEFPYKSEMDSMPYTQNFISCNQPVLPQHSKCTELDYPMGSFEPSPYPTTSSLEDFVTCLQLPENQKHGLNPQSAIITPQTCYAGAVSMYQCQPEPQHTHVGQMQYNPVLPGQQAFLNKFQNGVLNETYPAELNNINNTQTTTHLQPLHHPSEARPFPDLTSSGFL
The depositor's hits bear a star; x = not tested or not shown. In the library only some 5.7% were active in any assay of this set; here they are far more common.

SMILES	ssDAF-12 act	DAX1 inh-1	hgDAF-12 ag	DAX1 inh-2	hcDAF12 agonist	AHR act
O=C(NC1=NCCS1)c1cccc(Br)c1	0.2	7.7*	11.0*	2.1	5.2	8.1
Nc1ncnc2nc(SCCOc3ccc(Cl)cc3)[nH]c12	-1.2	-0.2	0.2	-0.2	-0.1	16.8
COc1ccc(NC(=O)CSc2c3c(nc4ccccc24)CCCC3)c(OC)c1	-0.7	3.8	-1.5	-0.3	1.7	2.1
COC(=O)[C@@H](Cc1c[nH]c2ccccc12)NCc1cccc(B(O)O)c1	-0.3	-0.1	-1.9	-0.9	5.8*	x
CCOc1ccccc1NC(=O)C(OC(=O)c1cc(C)oc1C)c1ccccc1 (configuration not stated)	-0.8	1.5	-1.8	-0.4	-1.4	7.3
Cc1ccc(C(=O)Nc2ccc3nc(C)sc3c2)s1	-0.4	1.5	9.8	2.7	2.5	-5.4
Cc1c(C(=O)N2CCCCC2)nn(-c2ccc(Cl)cc2)c(=O)c1C#N	-1.5	-0.3	-0.5	0.8	0.1	0.9
O=C(CCCOc1ccc(Cl)cc1Cl)NCC1CCCO1 (configuration not stated)	-1.4	0.8	-0.9	-0.2	-1.0	-0.7
Cc1ccc(C(=O)N=c2sccn2C)cc1S(=O)(=O)N1CCOCC1	-0.3	-0.4	5.6	3.7*	1.3	15.8
COc1ccc(/C=N\NC(=O)c2cccc(F)c2)cc1COc1ccccc1	-0.2	-1.5	4.7	-0.5	2.5	63.9*
CCN(CC)c1ccc(NC(=O)/C=C/c2cc(Br)ccc2OC)cc1	-1.9	-1.6	-1.0	-1.0	-2.4	55.0*
CCCN1C(=O)C(=O)N(CC(=O)c2cc(C)n(C3CC3)c2C)C1=O	-0.8	1.5	10.0	3.8*	3.4	2.6
COCCN=c1scc(-c2ccccc2)n1/N=C/c1c[nH]c2ccccc12	-1.2	0.1	2.3	-0.1	2.3	54.8*
O=C(CCCC(=O)N1CCN(c2ccccc2F)CC1)c1ccccc1	-0.2	17.2*	8.3	1.6	0.3	3.7
COc1ccccc1N1CCN(/N=C/c2cc(OC)c(OC)c(OC)c2)CC1	-1.7	1.8	-2.0	-0.1	-1.4	0.9
O=C1NCCN/C1=C\C(=O)c1ccc(Br)cc1	0.1	x	10.6*	1.7	3.9	-6.0
c1cncc(N=c2scc(-c3cccc4ccccc34)n2CCCn2ccnc2)c1	-1.6	0.1	-0.4	0.3	-0.2	55.7*
Cc1ccc(OCCSc2nc3ncnc(N)c3[nH]2)cc1	-1.6	4.3*	0.1	1.3	-1.3	3.2
Cc1onc(-c2ccccc2Cl)c1C(=O)Nc1ccccc1O	-1.2	-2.5	-0.9	-0.9	-2.2	4.5
Cc1ccc(OCC(=O)Nc2ccccc2[N+](=O)[O-])c(Br)c1	1.0*	0.5	7.4	2.1	0.0	0.1
O=c1c2c(nc3cc(-c4ccc(Cl)cc4)[nH]n13)CCS2	0.3	3.2	11.0*	2.6	4.5	45.6
O=C(COc1ccccc1Br)NC1CC1	-0.2	1.2	1.5	1.3	2.2	4.0
N#CC1=C(N)Oc2cc(N)ccc2C1c1ccccc1Cl (configuration not stated)	-0.8	0.3	0.1	-0.5	-1.3	x
CC(=O)Oc1c(C)c2c3c(c1OC(C)=O)[C@@H](C)CC[C@@H]3[C@@H](C)C[C@H]2C=C(C)C	-0.9	0.7	-0.4	0.2	-1.5	0.4
CCOC(=O)C1CCN(C(=O)c2cc(COc3ccc(OC)c4ccccc34)on2)CC1	0.3	0.7	12.5*	0.7	6.3*	18.2
Cc1cccc(C(=O)NC2CCCCCCC2)c1	-0.1	3.4	11.2*	1.2	3.0	11.6
COc1cccc(CC2(CO)CCCN(Cc3cn(C)c4ccccc34)C2)c1 (configuration not stated)	0.3	-1.1	0.8	0.2	1.5	6.9
CC1CCN(CCCCOc2ccc(Cl)cc2)CC1	x	0.8	x	x	x	0.5
COc1ccc(NC(=O)C2CCCN2C(=O)OC(C)(C)C)cc1 (configuration not stated)	-1.6	1.4	0.3	0.3	-1.5	1.2
